# Screens deposited in PubChem BioAssay by several laboratories.
# CYP2C19 inh: blocks human cytochrome P450 2C19; inhibition, % at 5 µM; hit rate 21% among 96,000; P33261; CYP2C19 Supersomes, luciferin-H EGE luminescence, 30 min;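 active means CYP2C19 inhibition above a set limit at 5 µM in the primary screen, cut at about 50% in these data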;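 further: plate controls were negative control wells for no effect and 2.5 mM tranylcypromine positive control for full effect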
# CYP2C9 inh: inhibitors of human CYP2C9 | P11712 | CYP2C9 Supersomes, luciferin-H conversion, luminescence | inhibition, % at 5 µM | hit rate 20% among 96,000 | AID 777;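 active means blocking of liver enzyme CYP2C9 beyond about 50% at 5 µM, limit read from the data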
# Target sequence (P11712 whole entry, looked up): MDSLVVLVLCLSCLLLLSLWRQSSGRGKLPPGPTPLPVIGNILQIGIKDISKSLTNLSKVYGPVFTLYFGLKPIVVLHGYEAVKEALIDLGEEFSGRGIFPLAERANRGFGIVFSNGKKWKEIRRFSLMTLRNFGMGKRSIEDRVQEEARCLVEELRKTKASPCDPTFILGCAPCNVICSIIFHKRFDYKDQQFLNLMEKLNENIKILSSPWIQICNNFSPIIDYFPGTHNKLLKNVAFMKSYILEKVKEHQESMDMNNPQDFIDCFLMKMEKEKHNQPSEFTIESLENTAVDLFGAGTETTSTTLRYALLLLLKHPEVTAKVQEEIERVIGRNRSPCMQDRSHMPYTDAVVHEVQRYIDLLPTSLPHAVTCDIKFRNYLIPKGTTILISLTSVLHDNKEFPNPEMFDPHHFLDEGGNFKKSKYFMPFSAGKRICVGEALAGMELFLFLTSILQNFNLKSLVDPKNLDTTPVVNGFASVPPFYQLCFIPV
# Cav3 T inh: blocks human Cav3.2 T-type calcium channel | Cav3.2-expressing cells, Fluo-4 calcium fluorescence FDSS; active compounds read low | B-score at 10 µM | hit rate 4% among 100,000 | AID 449739;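 active means single-dose well whose peak fluorescence ratio is a statistical outlier from its plate by either plate-standardised score or position-corrected B-score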
# CYP2C9 act: activators of human CYP2C9; AID 1024; activation factor at 5 µM; P11712; hit rate 1.4% among 96,000; recombinant CYP2C9, luciferin-H conversion, luminescence; active compounds read high; factor 1 = untreated enzyme, 0 = blocked;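 active means activation factor of 2 or more for CYP2C9 at a 5 µM dose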;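 further: 0 = sulfaphenazole-blocked wells and 1 = vehicle-only wells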
# PTK2B oligo ant: antagonists of human Pyk2 oligomerization; Q14289; Q293 cells, Pyk2 FERM NanoBiT luminescence; active compounds read low; z-score (the deposit names both 25 µM and 10 µM); hit rate 0.83% among 99,000;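 active means Z-score of -3 or lower, scaled per plate to the spread of control and sample wells; inactive means z-score above -3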;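 further: negative z-score means lost luminescence so less FERM oligomerization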
# CYP2C19 activ: increases human CYP2C19 enzyme activity; activation factor at 5 µM; AID 1025; 96,000 tested, under 10 active; P33261; recombinant CYP2C19, luciferin-H EGE luminescence; active compounds read high; 0 = fully inhibited enzyme, 1 = untreated enzyme;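 active means activation factor of at least 2 at 5 µM in the primary screen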;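 further: 0 = wells with 2.5 mM tranylcypromine and 1 = vehicle-only wells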
# Numbers without * were called inactive; . = not tested or not shown. In the library only some 27% were active in any assay of this set; here they are far more common.
SMILES,CYP2C19 inh,CYP2C9 inh,Cav3 T inh,CYP2C9 act,PTK2B oligo ant,CYP2C19 activ
COc1ccc(CNC(=O)CN(Cc2ccc(C)cc2)S(=O)(=O)c2ccc(Cl)cc2)cc1,32,26,-0.079,0.7,0.01,0.7
O=S(=O)(c1ccccc1)c1nc(-c2ccccc2Cl)oc1NCCN1CCOCC1,36,77*,0.23,0.2,0.3,0.6
COCCCNC(=O)Cn1nnc(-c2ccccc2NC(=O)c2ccccc2F)n1,57*,88*,1,0.1,-0.42,0.4
O=C(CN(c1cccc([N+](=O)[O-])c1)S(=O)(=O)c1ccccc1)NCc1ccccc1,.,.,.,.,-1.4,.
O=C1S/C(=C\c2ccc(N3CCOCC3)o2)C(=O)N1Cc1c(F)cccc1Cl,-11,-13,-5.7*,1.1,0.47,1.1
Clc1ccc(/C=C/c2nc3ccccc3[nH]2)c(Cl)c1,32,14,-3.3,0.9,-1.2,0.7
CCS(=O)(=O)N1CCCC(C(=O)NCCc2ccc(OC)c(OC)c2)C1 (stereo unspecified),-12,2,0.48,1,-0.1,1.1
CC1CCCCN1C(=O)c1cc2nc(-c3ccccc3)cc(-c3ccccc3)n2n1 (stereo unspecified),.,.,-1.9,.,-2.4,.
C=C(C)CSc1nc(N)c(C#N)c(-c2ccc(C)cc2)c1C#N,13,50*,0.0052,0.5,-2.9,0.9
COc1cccc(/C=N/NC(=O)c2ccccc2N(Cc2ccccc2)S(=O)(=O)c2ccccc2)c1OC,42,80*,.,0.2,-2.7,0.6
COc1ccc(/C=N\NC(=O)C2C(=O)NCC2c2ccccc2)cc1O (stereo unspecified),-4,-2,0.99,1,0.61,1
Cn1c(SCC(=O)NCc2ccccc2)nc2ccccc21,40,-345,.,4.5*,0.12,0.6
CCOC(=O)CSc1nnc2n1C(C)(C)Cc1ccccc1-2,.,.,0.099,.,-0.51,.
CCOC(=O)c1nn(-c2ccc(C)cc2)cc1O,61*,31,-0.0011,0.7,0.21,0.4
CCc1nnc(NC(=O)[C@@H]2CCCN2S(=O)(=O)c2ccc3c(c2)OCCO3)s1,16,45,0.4,0.6,0.84,0.8
CCOC(=O)c1ccccc1NC(=O)c1c(O)c2ccccc2n(CC)c1=O,-5,9,-0.011,0.9,-1.4,1.1
CC1CCN(C(=O)C2CCN(CCCc3ccccc3)CC2)CC1,32,30,-4.5*,0.7,.,0.7
Cn1c(=O)n(C)c2cc(NS(C)(=O)=O)ccc21,4,10,0.62,0.9,0.58,1
CCOC(=O)c1sc(N)nc1C(C)C,52*,30,0.15,0.7,0.52,0.5
CCOc1cc(S(=O)(=O)Nc2ccc(CC)cc2)ccc1Cl,46,80*,-2.9,0.2,-2.4,0.5
COc1cc(SC)ccc1C(=O)NCCOc1ccc(C)c(C)c1,.,.,.,.,-0.61,.
O=C(N1CCOCC1)N1CCN(S(=O)(=O)N2CCCCC2)CC1,10,6,-0.15,0.9,0.41,0.9
CS(=O)(=O)N(CC(=O)NCc1ccc2c(c1)OCO2)Cc1ccccc1,62*,34,0.53,0.7,0.07,0.4
CCOc1cccc(-c2nnc3sc(C4CCCCC4)nn23)c1,94*,43,-3.4,0.6,-1,0.1
CCOc1ccc(-c2[nH]ncc2Oc2cccc(OC)c2)c(O)c1,99*,100*,-0.9,0,-2.6,0
SMILES,CYP2C19 inh,CYP2C9 inh,Cav3 T inh,CYP2C9 act,PTK2B oligo ant,CYP2C19 activ
CCOc1ccc(C2CC(=O)NC3=C2C(=O)CCC3)cc1 (stereo unspecified),-6,-5,-0.49,1,0.37,1.1
O=C1N/C(=N/N=C/c2ccccc2)SC1(c1ccccc1)c1ccccc1,20,94*,1.2,0.1,0.53,0.8
O=P(O)(CCCCP(=O)(O)CCc1ccccc1)CCc1ccccc1,-14,-12,.,1.1,.,1.1
COc1ccc(S(=O)(=O)Cc2ccc(C(=O)N3CCN(c4cccc(C)c4C)CC3)o2)cc1,56*,76*,-2,0.2,.,0.4
Cc1ccc([N+](=O)[O-])cc1NC(=O)CN(C(=O)c1ccc(Cl)cc1)C1CCCCC1,46,37,-9.4*,0.6,-0.96,0.5
N#CCSc1nc(Nc2ccc3c(c2)OCO3)c2ccccc2n1,19,80*,0.97,0.2,-4.2*,0.8
O=c1nc2scc(-c3ccccc3)n2c2ccccc12,16,2,1.3,1,1,0.8
CCOC(=O)c1c(-c2ccc(C)cc2)csc1NC(=O)CCSc1nnc2ccccn12,.,.,.,.,-1.7,.
O=C(NCCc1ccccc1)C1CC(c2ccccc2O)=NO1 (stereo unspecified),87*,33,0.14,0.7,0.84,0.1
Cc1cc(C(=O)OCC(=O)Nc2nc(-c3ccccc3)cs2)c(C)o1,5,-4,0.24,1,0.43,0.9
COc1ccc(-c2nc(N)ncc2-c2csc(C)n2)c(O)c1,87*,3,0.28,1,-0.68,0.1
CC(=O)c1sc2nc(=O)c(C)nn2c1C,-5,-12,-0.23,1.1,-0.38,1.1
COc1ccccc1OCc1ccc(C(=O)NC(C)(C)C)o1,16,6,0.5,0.9,0.28,0.8
O=C(CSc1ncn[nH]1)Nc1ccc(S(=O)(=O)N2CCCC2)cc1,10,61*,0.28,0.4,0.34,0.9
C=C(C)CNC(=S)NNC(=O)CCn1c2ccc(Cl)cc2c2cc(Cl)ccc21,.,.,.,.,0.23,.
COc1ccc(-c2ccc(S(=O)(=O)N3CCOCC3)cc2)cc1,42,-5,-3.1,1.1,-0.98,0.6
CC1(C)Cc2c(C#N)c(N3CCCC3)nc(-c3ccco3)c2CO1,51*,91*,-1.7,0.1,.,0.5
CCCCN(C)S(=O)(=O)c1ccc(C(=O)Nc2nnc(-c3cccs3)o2)cc1,-8,31,.,0.7,.,1.1
CCC(C)NC(=O)c1ccc(CSc2nc3ccncc3n2Cc2ccc(F)cc2)cc1 (stereo unspecified),.,.,-0.051,.,.,.
CN1CCN(c2cc(N3CCc4ccccc4C3)c(F)cc2[N+](=O)[O-])CC1,.,.,.,.,-1.7,.
CC(C(=O)N/N=C/c1ccc(N(C)C)c(Br)c1)N(c1ccccc1)S(C)(=O)=O (stereo unspecified),26,43,-6*,0.6,-2,0.7
Cn1cccc1CNC(=O)Nc1ccccc1,75*,37,0.029,0.6,0.13,0.2
O=C(O)C1C(c2ccccc2)C(C(=O)N2CCOCC2)C1c1ccccc1 (stereo unspecified),-10,4,0.5,1,-0.26,1.1
Cc1cccc2nc(CSc3nncn3-c3ccccc3)cn12,4,-20,0.55,1.2,0.06,1
Nc1c(C(=O)C2CC2)sc2nc(-c3ccccc3)cc(C(F)(F)F)c12,.,.,-6.2*,.,1.4,.
